# Assay outcomes from PubChem BioAssay.
# Hits are enriched below; roughly 2.8% of the tested compounds scored in any of these assays.
# Fam108B counter – blocks mouse Fam108B hydrolase in RBBP9 counter-screen; recombinant Fam108B, FP-Rh probe fluorescence polarization; inhibition, % at 9.51 µM; 300,000 compounds, 0.33% hits; AID 1947;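 active = inhibition above the screen mean inhibition plus 3 SD, computed separately per campaign, cut at about 18% in these data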;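 note: inhibitors lower polarization as less probe binds the enzyme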
# PME-1 inh – PME-1 (human) inhibition; inhibition, % at 5.9 µM; recombinant PME-1, FP-Rh probe fluorescence polarization; 320,000 compounds, 0.53% hits;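 active = inhibition above the campaign mean of all compounds plus 3 SD, cut at about 26% in these data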;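 note: competitive labeling of PME-1 active site by serine hydrolase directed probe; 0% = PME-1 with DMSO and 100% = wells lacking PME-1 enzyme; inhibitors block probe labeling so polarization falls and inhibition rises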
# Target sequence (Q9Y570 whole entry, looked up): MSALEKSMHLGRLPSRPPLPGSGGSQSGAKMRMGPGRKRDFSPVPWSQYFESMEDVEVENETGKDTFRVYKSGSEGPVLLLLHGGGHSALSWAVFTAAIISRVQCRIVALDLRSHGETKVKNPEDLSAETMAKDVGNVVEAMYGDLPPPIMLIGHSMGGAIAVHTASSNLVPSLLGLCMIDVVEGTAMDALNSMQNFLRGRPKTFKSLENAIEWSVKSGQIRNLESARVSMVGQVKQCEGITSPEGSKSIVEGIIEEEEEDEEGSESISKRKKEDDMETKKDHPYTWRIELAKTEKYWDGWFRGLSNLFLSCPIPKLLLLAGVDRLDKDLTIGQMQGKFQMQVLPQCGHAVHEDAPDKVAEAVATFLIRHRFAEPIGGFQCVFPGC
# PAFAH1B3 inh – PAFAH1B3 (human) inhibition; 340,000 compounds, 0.28% hits; inhibition, % at 3.39 µM; recombinant PAFAH1B3, FP-rhodamine probe, fluorescence polarization; AID 492972; Q15102;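 active = inhibition above the screen-wide average of all tested compounds plus 3 SD, cut at about 25% in these data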;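 note: 0% = enzyme with DMSO only and 100% = wells lacking PAFAH1B3 protein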
# pPAFAH inh – inhibitors of human plasma PAF acetylhydrolase (pPAFAH); Q13093; recombinant pPAFAH, FP-rhodamine probe fluorescence polarization; inhibition, % at 3.39 µM; 330,000 compounds, 1.5% hits;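 active = inhibition above the mean inhibition across the screen plus 3 SD, cut at about 25% in these data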;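 note: inhibitors block binding of the rhodamine activity-based probe so polarization drops; 0% = enzyme with DMSO and 100% = wells lacking pPAFAH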
# PAFAH2 FP inh – inhibitors of human PAFAH2 | 340,000 compounds, 0.99% hits | Q99487 | inhibition, % at 3.39 µM | recombinant PAFAH2, FP-rhodamine activity probe, fluorescence polarization;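 active = inhibition above the mean over all tested compounds plus 3 SD, cut at about 30% in these data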;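 note: inhibitors block probe labeling of enzyme so polarization drops; 0% = enzyme with DMSO and 100% = wells lacking PAFAH2 protein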
# PAFAH1B2 FP inh – PAFAH1B2 (human) inhibition | P68402 | 340,000 compounds, 1.2% hits | recombinant PAFAH1B2, FP-rhodamine activity probe, fluorescence polarization | inhibition, % at 3.39 µM;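 active = inhibition above the mean of all tested compounds plus 3 SD, cut at about 24% in these data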;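 note: 0% = enzyme with DMSO and 100% = wells lacking PAFAH1B2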
# Target sequence (P68402 whole entry, looked up): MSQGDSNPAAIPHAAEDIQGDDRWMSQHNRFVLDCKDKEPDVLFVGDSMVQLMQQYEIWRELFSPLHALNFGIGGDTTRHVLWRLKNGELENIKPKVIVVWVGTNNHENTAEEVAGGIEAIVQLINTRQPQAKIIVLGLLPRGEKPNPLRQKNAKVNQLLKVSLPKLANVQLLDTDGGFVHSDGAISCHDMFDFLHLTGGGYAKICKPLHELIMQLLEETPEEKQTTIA
# Fam108b confirm – confirmation of mouse Fam108b serine hydrolase inhibitors; shares compounds with Fam108B counter; recombinant Fam108b, FP-Rh probe fluorescence polarization; inhibition, % at 9.51 µM; 930 compounds, 44% hits;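 active = inhibition above a limit from the primary screen, the mean over all compounds plus 3 SD, cut at about 19% in these data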;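 note: 0% = median of active Fam108b wells and 100% = catalytically dead S170A mutant; inhibitors free the probe so polarization falls as inhibition rises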
# Fam108b ABPP HTS – mouse ABHD17B inhibition; shares compounds with Fam108B counter; inhibition, % at 20 µM; 260 compounds, 44% hits; recombinant Fam108b, gel-based ABPP, fluorophosphonate probe; AID 588649; in the data active = inhibition above about 40%
# * = called active by the depositor; nt = no result given.
SMILES,Fam108B counter,PME-1 inh,PAFAH1B3 inh,pPAFAH inh,PAFAH2 FP inh,PAFAH1B2 FP inh,Fam108b confirm,others
CC(C)(C)c1ccc(C(=O)NCC(=O)NCc2ccccn2)cc1,nt,-5,8,-2,6,5,nt,
CCCCN1C(=N)N([C@@H](CCC)CN2CCC[C@H]2CN2C(N)=NC[C@H]2C(C)C)C[C@H]1[C@H](C)CC,nt,nt,2,-1,-11,6,nt,
Nc1nc2ccccc2n1/N=C/c1ccc(Br)cc1,29*,11,8,16,6,-4,35*,
O=C(NC1(C(=O)O)CCCC1)c1ccccc1,nt,nt,9,nt,0,4,nt,
COc1ccc2ccccc2c1C1NC(=O)NC(C)=C1[N+](=O)[O-] (centres undefined),1,1,9,5,7,8,nt,
COc1ccc(OC)c(NC(=O)Cc2ccc(NC3=NC4CS(=O)(=O)CC4S3)cc2)c1 (centres undefined),0,2,3,0,3,7,nt,
O=c1[nH]c(-c2ccco2)nc2sc3c(c12)CCCC3,3,4,-5,8,3,5,nt,
O=C(Nc1ccc(Cl)c(Cl)c1)Nc1ccccc1O,20*,18,7,18,5,-2,-7,
CC(NC(=O)CN(c1cccc(C(F)(F)F)c1)S(C)(=O)=O)c1ccccc1 (centres undefined),-1,-2,-5,0,0,9,nt,
Cc1ccc(SCc2cc(=O)n3ccsc3n2)c(C)c1,-7,0,nt,-1,nt,nt,nt,
COc1ccc(-c2csc(NC(=O)Nc3ccccc3)n2)cc1,45*,48*,5,9,7,7,18,
O=C(Nc1ccccc1F)Nc1cccc2ccc(O)cc12,18*,34*,10,11,4,6,13,
Cc1ccc(S(=O)(=O)/N=C2\C=C(Nc3cccc(C(=O)O)c3)C(=O)c3ccccc32)c(C)c1,35*,23,63*,27*,58*,30*,49*,Fam108b ABPP HTS=15
COc1ccc(CNC(=O)C2CCC(CNC(=O)[C@@H]3Cc4ccccc4CN3)CC2)cc1 (some centres undefined),-7,-9,2,-2,-3,2,nt,
COc1ccc(C2c3sc(=O)[nH]c3SC3C4CCC(C4)C23)cc1OC (centres undefined),9,1,4,8,12,20,nt,
CCN(CC)CCN(Cc1cc2cc3c(cc2[nH]c1=O)OCO3)C(=S)NC,2,-7,-1,0,2,3,nt,
Cc1cc(C)c2nc(NNC(=O)c3ccc(S(=O)(=O)N4CCCCC4)cc3)sc2c1,14,7,17,21,13,5,nt,
COC(=O)CN(C)C(=O)c1cccc(OC2CCN(S(=O)(=O)N(C)C)CC2)c1,0,1,9,-2,2,5,nt,
COc1cc(/C=N/NC(=O)COc2ccc([N+](=O)[O-])cc2)ccc1OCC(=O)N1CCOCC1,3,-3,5,0,-6,3,nt,
CCc1cccc2cc3c(N)c(C(=O)Nc4ccc(S(=O)(=O)N5CCCC5)cc4)sc3nc12,54*,38*,8,21,0,2,-17,
CCCCCCCCCCCCCCCC[n+]1ccc(C=NO)cc1,nt,nt,nt,nt,nt,nt,nt,Fam108b ABPP HTS=75*
Cc1ccc(C2Nc3cccc4cccc(c34)N2)s1,29*,12,23,11,-8,11,13,
O=C(CCc1ccc(Oc2cc([N+](=O)[O-])cc([N+](=O)[O-])c2)cc1)Nc1cccc(Cl)c1,28*,19,1,12,-17,16,17,
NC(=O)C1CCN(C2=C(Cl)C(=O)c3ccccc3C2=O)CC1,51*,22,43*,0,47*,35*,59*,Fam108b ABPP HTS=0
Cc1cccc(NC(=S)N/N=C/c2c[nH]c3ccccc23)c1,22*,39*,10,18,5,2,16,
SMILES,Fam108B counter,PME-1 inh,PAFAH1B3 inh,pPAFAH inh,PAFAH2 FP inh,PAFAH1B2 FP inh,Fam108b confirm,others
Cc1cc(=O)[nH]c(SCc2ccccc2)n1,1,0,5,-2,3,0,nt,
COc1ccc(-c2cc(-c3c(O)c(OC)c4occc4c3OC)[nH]n2)cc1OC,23*,31*,10,34*,17,4,1,
Cc1ccc(SCCC(=O)OCn2nnc3ccccc3c2=O)cc1,4,9,2,13,3,22,nt,
CCN(CC)c1nc2c3c(nc4c(c3c1C#N)CC(=O)N4c1ccc(Cl)cc1)NC(C)=N2,24*,27*,14,64*,15,15,18*,
Cc1ccc(CNC(=O)c2ccccc2NC(=O)CN2CC(C)OC(C)C2)cc1 (centres undefined),1,-1,-10,-2,3,1,nt,
COc1cccc(C(=O)NCCNC(=O)c2ccc(C)nc2)c1,1,2,6,-1,-2,-6,nt,
O=C1CC(c2ccccc2)=NN1c1nc(-c2ccccc2)cs1,19*,11,18,28*,66*,8,9,
CCN(CC)S(=O)(=O)c1ccc(/C=C/C(=O)OCC(=O)Nc2ccc(C(N)=O)cc2)cc1,-17,-24,-10,-2,-7,-4,nt,
COc1cccc(/C=N/Nc2nc(Nc3ccc([N+](=O)[O-])cc3)nc(N3CCCC3)n2)c1O,25*,5,nt,16,nt,nt,31*,
Cc1cc(=O)oc2c(CN3CCCCC3)c(O)c(Cl)cc12,-2,0,3,6,-1,2,nt,
COc1ccc(/C=N/Nc2nc(-c3cccnc3)nc3ccccc23)cc1OC,-3,-42,5,5,5,2,nt,
COc1ccc(OC)c(NC(=O)Nc2ccc(Cl)cc2)c1,23*,21,5,12,7,3,14,
Cc1cc(N/N=C/c2ccc(O)c(C)c2O)nc(-c2ccccc2O)n1,43*,62*,18,13,-25,-4,-6,
Clc1ccc2[nH]c3c(c2c1)CCc1cn[nH]c1-3,22*,40*,2,18,5,8,12,
CC(=O)N1c2ccc(S(=O)(=O)NCCC(=O)NCCc3ccc(Cl)cc3)cc2CC1C (centres undefined),1,-6,5,10,-6,9,nt,
Fc1ccc(C2Nc3cccc4cccc(c34)N2)cc1,33*,11,18,-1,-4,1,11,
O=C1CCCC(O)=C1N=Nc1ccc(C(=O)O)cc1,25*,-18,50*,31*,52*,39*,20*,
